The nature of experiment [1]: qHTS assay to identify small molecule antagonists of the estrogen receptor alpha (ER-alpha) signaling pathway using the BG1 cell line in the presence of 0.1 nM 17-beta-estradiol - cell viability counter screen (AID 1259241). Also: nearly all actives have a fitted effect of over 40% in size. Also: potency is read from the fitted curve at half-maximal effect. In short, it runs like this:
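VM7Luc4E2 cells (endogenous ER-alpha, 4×ERE-luciferase), hormone-starved 5 days in charcoal-stripped FBS, were treated with compounds plus 0.1 nM 17beta-estradiol for 22 hr at 37C; viability read in same wells as CellTiter-Fluor live-cell protease fluorescence.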
In general terms: Quantitative high-throughput screening tests each substance at several concentrations.

In experiment [2] the target is Androgen receptor (Homo sapiens) (UniProt P10275). In words: qHTS assay to identify small molecule antagonists of the androgen receptor (AR) signaling pathway using the MDA cell line in the presence of 0.5 nM R1881 (AID 1259243). Also: nearly all actives have a fitted effect of over 50% in size. Also: potency is read from the fitted curve at half-maximal effect. In short, it runs like this:
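Reporter cells cultured without CO2 receive test chemicals, then 0.5 nM R1881 final; after 16 hr at 37C, ONE-Glo is added and light output recorded.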

The nature of experiment [3]: qHTS assay to identify small molecule HDAC inhibitors (AID 1259364).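 Also: wild-type HCT-116 cells with endogenous class I/II HDAC activity; top concentration of the series differs between compounds; nearly all actives have a fitted effect of over 45% in size.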 In short, it runs like this:
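Read-out: luminescence of HDAC-Glo I/II reagent, 30 min RT, reflecting class I/II deacetylase activity in whole HCT-116 cells pre-exposed 2 h to DMSO-dissolved compounds.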

A short description of experiment [4]: qHTS assay to identify small molecule HDAC inhibitors - cell viability counter screen (AID 1259365). Also: series mostly up to about 92 µM; nearly all actives have a fitted effect of over 50% in size. The method in brief: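 Wild-type HCT-116 cells were seeded at 1,500 per well, incubated overnight at 37 C, then exposed to compounds in DMSO for 2hr. Viability was read by CellTiter-Glo luminescence after 30min at room temperature.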
The nature of experiment [5]: qHTS assay to identify small molecule agonists of the sonic hedgehog signaling (Shh) pathway - cell viability counter screen (AID 1259366). Also: nearly all actives have a fitted effect of over 50% in size. Also: potency is read from the fitted curve at half-maximal effect. The method in brief:
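NIH/3T3-derived 3T3 Gli1-Luc cells (stable Gli1-responsive firefly luciferase reporter) were seeded, rested 4 hr at 37 C/5% CO2, then exposed to compounds in DMSO for 24 hr; viability was read by CellTiter-Fluor fluorescence in the same wells.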

The nature of experiment [6]: qHTS assay to identify small molecule antagonists of the sonic hedgehog signaling (Shh) pathway - cell viability counter screen (AID 1259367). Also: nearly all actives have a fitted effect of over 55% in size. Also: potency is read from the fitted curve at half-maximal effect. The method in brief: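 Cells: 3T3 Gli1-Luc, 2,000/well, 4 hr pre-incubation. Compounds in DMSO, then conditioned medium. Incubation 24 hr, 37C, 5% CO2. CellTiter-Fluor at 23 hr, 1 hr, fluorescence.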
Experiment [7] is described as follows: qHTS assay to identify small molecule agonists of the sonic hedgehog signaling (Shh) pathway (AID 1259368; calls by dose curve; also: series mostly up to about 92 µM; nearly all actives have a fitted effect of over 15% in size). In short, it runs like this: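 A Gli1 transcriptional response element controlled firefly luciferase in 3T3Gli1-Luc cells. Compounds and a positive control were added 4 hr after plating, and cells were incubated a further 24 hr at 37 C before luminescence detection.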

Experiment [8] can be described thus: qHTS assay to identify small molecule antagonists of the sonic hedgehog signaling (Shh) pathway (AID 1259369; calls by dose curve; also: nearly all actives have a fitted effect of over 45% in size; also: potency is read from the fitted curve at half-maximal effect). The method in brief:
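For antagonist detection, the reporter line received test compounds together with conditioned medium, incubated 24hr at 37 C, 5% CO2, then luminescence was recorded following 30min room-temperature luciferase reagent incubation.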

A short description of experiment [9]: qHTS assay to identify small molecule agonists of the androgen receptor (AR) signaling pathway in the presence of an antagonist - cell viability counter screen (AID 1259379). Also: nearly all actives have a fitted effect of over 25% in size. Also: potency is read from the fitted curve at half-maximal effect. The method in brief: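 Seed MDA-kb2 at 3,000 cells/well; incubate 5 hr, 37C, 0% CO2. Add nilutamide to 3.0uM final, then pin compounds at 15 concentrations. Incubate 16 hr. Add CellTiter-Fluor at 15 hr, read fluorescence after 1 hr.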

Experiment [10] in a line: qHTS assay to identify small molecule agonists of the estrogen receptor beta (ER-beta) signaling pathway - cell viability counter screen (AID 1259380). Also: nearly all actives have a fitted effect of over 30% in size. Also: potency is read from the fitted curve at half-maximal effect. The method in brief:
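CellTiter-Glo read, 30 min RT, same wells as bla assay; cells ER-beta-UAS-bla HEK293T; 16 hr compound, 37C; medium 2% charcoal-stripped FBS.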

The target of experiment [11] is Androgen receptor (Homo sapiens) (UniProt P10275). Briefly: qHTS assay to identify small molecule agonists of the androgen receptor (AR) signaling pathway in the presence of an antagonist (AID 1259381; calls by dose curve; also: nearly all actives have a fitted effect of over 15% in size). The method in brief:
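Test compounds at 15 concentrations were incubated for 16hr with MDA-kb2 reporter cells in presence of 3.0uM nilutamide (final). Signal: ONE-Glo luciferase luminescence.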

A short description of experiment [12]: qHTS assay to identify small molecule antagonists of the estrogen receptor beta (ER-beta) signaling pathway - cell viability counter screen (AID 1259382). Also: nearly all actives have a fitted effect of over 55% in size. Also: potency is read from the fitted curve at half-maximal effect. In short, it runs like this: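 In this multiplexed counter screen, cells were seeded at 2,000 per well in medium with 2% charcoal-stripped FBS and incubated 6 hr before compound and 1nM final E2 were added. Sixteen hours later, ATP-based luminescence reported viability.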

Experiment [13] in a line: qHTS assay to identify small molecule agonists or antagonists of the thyroid stimulating hormone receptor (TSHR) signaling pathway - wild type cell line counter screen (AID 1259384; calls by dose curve). In short, it runs like this:
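Counter screen in untransfected Hek293: compounds (15-point titration, triplicate) plus phosphodiesterase inhibitor Ro20-1724 added after 18 h plating; 30 min RT. Intracellular cAMP via competitive d2/cryptate immunoassay, 1 h incubation.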

Experiment [14] has as its target Thyrotropin receptor (Homo sapiens) (UniProt P16473). Briefly: qHTS assay to identify small molecule antagonists of the thyroid stimulating hormone receptor (TSHR) signaling pathway (AID 1259385; calls by dose curve; also: nearly all actives have a fitted effect of over 20% in size). In short, it runs like this: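 Antagonist mode: compound-treated TSHR-expressing HEK293 cells were stimulated with 1.5 ng/mL TSH (final) in presence of Ro20-1724 for 30 min at RT. HTRF cAMP detection after 1 h; each compound tested at 15 concentrations, triplicate.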

Experiment [15] has as its target Estrogen receptor (Homo sapiens) (UniProt P03372). In words: qHTS assay to identify small molecule antagonists of the estrogen receptor alpha (ER-alpha) signaling pathway using the BG1 cell line in the presence of 0.1 nM 17-beta-estradiol (AID 1259244). Also: nearly all actives have a fitted effect of over 50% in size. Also: potency is read from the fitted curve at half-maximal effect. The method in brief:
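Estradiol at 0.1 nM (final) stimulates the endogenous ER-alpha of VM7Luc4E2 cells carrying an ERE-driven luciferase; compounds are co-incubated 22 h at 37C and luciferase output quantified by luminescence.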

For experiment [16], the target named is Estrogen receptor beta (Homo sapiens) (UniProt Q92731). In words: qHTS assay to identify small molecule agonists of the estrogen receptor beta (ER-beta) signaling pathway (AID 1259377; active = well fitted activation curve with a large enough effect in the signal ratio in the repeat runs, not every such curve was filed as active; the % refers to the signal ratio). In short, it runs like this: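 ER-beta-UAS-bla HEK293T (GripTite) cells carrying a UAS-driven beta-lactamase reporter, in medium with 2% charcoal-stripped FBS, were exposed to compounds for 16 hr at 37C; LiveBLAzer B/G FRET substrate was then added and fluorescence read after 2 hours at room temperature.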
Estrogen receptor beta (Homo sapiens), sequence (Q92731 whole entry, looked up): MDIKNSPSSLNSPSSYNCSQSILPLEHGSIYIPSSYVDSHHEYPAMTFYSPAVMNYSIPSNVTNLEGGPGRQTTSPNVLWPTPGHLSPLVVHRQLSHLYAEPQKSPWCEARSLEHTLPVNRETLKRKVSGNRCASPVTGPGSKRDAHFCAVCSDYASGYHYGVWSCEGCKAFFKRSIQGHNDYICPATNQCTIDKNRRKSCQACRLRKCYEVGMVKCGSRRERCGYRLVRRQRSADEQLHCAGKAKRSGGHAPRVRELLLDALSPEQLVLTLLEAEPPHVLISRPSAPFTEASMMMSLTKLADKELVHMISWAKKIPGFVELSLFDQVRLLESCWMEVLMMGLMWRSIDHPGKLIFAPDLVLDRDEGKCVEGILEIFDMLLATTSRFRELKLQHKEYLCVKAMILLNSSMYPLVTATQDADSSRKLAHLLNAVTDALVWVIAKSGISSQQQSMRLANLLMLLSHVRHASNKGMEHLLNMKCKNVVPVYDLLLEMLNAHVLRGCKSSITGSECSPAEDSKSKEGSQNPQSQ

The target is the same in experiment [17]. In words: qHTS assay to identify small molecule antagonists of the estrogen receptor beta (ER-beta) signaling pathway (AID 1259378; active = well fitted inhibition curve with a large enough effect in the signal ratio in the repeat runs, not every such curve was filed as active; the % refers to the signal ratio; also: potency is read from the fitted curve at half-maximal effect). The method in brief:
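Antagonist mode: compounds added to beta-lactamase reporter HEK293T ER-beta-UAS cells stimulated with E2 (1nM final), 16 hr at 37C. LiveBLAzer B/G FRET substrate, 2 hours room temperature, fluorescence read-out.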

The target of experiment [18] is Estrogen receptor (Homo sapiens) (UniProt P03372). Briefly: qHTS assay to identify small molecule agonists of the estrogen receptor alpha (ER-alpha) signaling pathway in the presence of an antagonist (AID 1259383; calls by dose curve; also: top concentration of the series differs between compounds; nearly all actives have a fitted effect of over 15% in size). The method in brief: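 Stably transfected VM7Luc4E2 reporter cells, kept 5 days in charcoal-stripped serum, received ICI-182,780 at 10.0nM final before compound addition. Following 22hr incubation at 37C and 5% CO2, luciferase signal was read by luminescence.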
Estrogen receptor (Homo sapiens), sequence (P03372 whole entry, looked up): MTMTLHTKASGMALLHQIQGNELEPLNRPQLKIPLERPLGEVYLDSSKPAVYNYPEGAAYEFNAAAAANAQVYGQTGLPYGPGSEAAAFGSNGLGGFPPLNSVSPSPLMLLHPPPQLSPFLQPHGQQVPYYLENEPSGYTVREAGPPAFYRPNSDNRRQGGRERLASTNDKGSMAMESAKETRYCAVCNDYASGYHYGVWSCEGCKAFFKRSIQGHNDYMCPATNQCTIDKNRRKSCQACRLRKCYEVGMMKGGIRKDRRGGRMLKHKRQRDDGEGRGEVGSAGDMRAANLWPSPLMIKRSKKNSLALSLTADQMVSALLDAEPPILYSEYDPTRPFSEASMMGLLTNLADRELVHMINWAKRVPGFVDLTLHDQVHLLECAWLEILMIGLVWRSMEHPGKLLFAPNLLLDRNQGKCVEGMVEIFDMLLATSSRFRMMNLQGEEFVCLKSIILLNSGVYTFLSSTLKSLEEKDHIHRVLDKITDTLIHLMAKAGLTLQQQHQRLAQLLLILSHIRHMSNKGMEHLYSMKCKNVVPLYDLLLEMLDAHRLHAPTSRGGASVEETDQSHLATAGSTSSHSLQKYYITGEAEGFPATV

Experiment [19] in a line: qHTS assay to identify small molecule antagonists of the androgen receptor (AR) signaling pathway using the MDA cell line in the presence of 0.5 nM R1881 - cell viability counter screen (AID 1259242). Also: nearly all actives have a fitted effect of over 45% in size. Also: potency is read from the fitted curve at half-maximal effect. The method in brief:
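Viability of MDA-kb2 cells was multiplexed with the luciferase AR readout; after 16 hr with compounds and R1881 at 0.5 nM final, CellTiter-Fluor fluorescence was recorded.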

Unmarked numbers belong to inactive results. Records with an inconclusive call do not appear. The source made the active and inactive calls. Unless noted, calls follow the shape of the dose curve; as a rule, active = well fitted curve in the direction sought with a large enough effect in the repeat runs; inconclusive = weak or mixed curves; inactive = no such curve, though single readings can be large; an effect the other way counts as inactive or inconclusive.
% is scaled to controls: 0 for no effect and ±100 for the full control effect.

Androgen receptor (Homo sapiens), sequence (P10275 whole entry, looked up): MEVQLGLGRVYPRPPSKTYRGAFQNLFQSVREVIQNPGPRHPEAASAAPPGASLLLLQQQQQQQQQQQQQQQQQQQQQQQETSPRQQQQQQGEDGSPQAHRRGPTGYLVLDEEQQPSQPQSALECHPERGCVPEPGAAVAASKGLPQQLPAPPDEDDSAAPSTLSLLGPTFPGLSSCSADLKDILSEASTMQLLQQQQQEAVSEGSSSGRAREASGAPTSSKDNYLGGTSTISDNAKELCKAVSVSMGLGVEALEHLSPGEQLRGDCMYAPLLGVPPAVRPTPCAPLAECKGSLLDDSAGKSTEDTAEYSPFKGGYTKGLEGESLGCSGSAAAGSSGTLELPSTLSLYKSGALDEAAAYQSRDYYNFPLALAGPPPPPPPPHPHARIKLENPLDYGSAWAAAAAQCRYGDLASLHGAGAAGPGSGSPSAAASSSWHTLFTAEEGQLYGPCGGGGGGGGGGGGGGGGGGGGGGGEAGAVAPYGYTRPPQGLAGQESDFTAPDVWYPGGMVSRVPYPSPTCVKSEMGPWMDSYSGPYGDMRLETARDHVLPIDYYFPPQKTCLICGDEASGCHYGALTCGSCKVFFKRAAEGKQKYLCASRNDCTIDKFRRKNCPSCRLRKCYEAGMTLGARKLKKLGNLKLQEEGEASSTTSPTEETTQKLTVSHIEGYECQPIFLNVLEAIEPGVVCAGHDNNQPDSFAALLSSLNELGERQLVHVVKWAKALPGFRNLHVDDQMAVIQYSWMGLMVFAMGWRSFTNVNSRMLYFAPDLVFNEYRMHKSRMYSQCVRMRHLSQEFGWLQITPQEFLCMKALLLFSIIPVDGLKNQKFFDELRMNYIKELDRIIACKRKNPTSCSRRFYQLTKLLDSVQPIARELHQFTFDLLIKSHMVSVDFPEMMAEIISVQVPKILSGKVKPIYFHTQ
Thyrotropin receptor (Homo sapiens), sequence (P16473 whole entry, looked up): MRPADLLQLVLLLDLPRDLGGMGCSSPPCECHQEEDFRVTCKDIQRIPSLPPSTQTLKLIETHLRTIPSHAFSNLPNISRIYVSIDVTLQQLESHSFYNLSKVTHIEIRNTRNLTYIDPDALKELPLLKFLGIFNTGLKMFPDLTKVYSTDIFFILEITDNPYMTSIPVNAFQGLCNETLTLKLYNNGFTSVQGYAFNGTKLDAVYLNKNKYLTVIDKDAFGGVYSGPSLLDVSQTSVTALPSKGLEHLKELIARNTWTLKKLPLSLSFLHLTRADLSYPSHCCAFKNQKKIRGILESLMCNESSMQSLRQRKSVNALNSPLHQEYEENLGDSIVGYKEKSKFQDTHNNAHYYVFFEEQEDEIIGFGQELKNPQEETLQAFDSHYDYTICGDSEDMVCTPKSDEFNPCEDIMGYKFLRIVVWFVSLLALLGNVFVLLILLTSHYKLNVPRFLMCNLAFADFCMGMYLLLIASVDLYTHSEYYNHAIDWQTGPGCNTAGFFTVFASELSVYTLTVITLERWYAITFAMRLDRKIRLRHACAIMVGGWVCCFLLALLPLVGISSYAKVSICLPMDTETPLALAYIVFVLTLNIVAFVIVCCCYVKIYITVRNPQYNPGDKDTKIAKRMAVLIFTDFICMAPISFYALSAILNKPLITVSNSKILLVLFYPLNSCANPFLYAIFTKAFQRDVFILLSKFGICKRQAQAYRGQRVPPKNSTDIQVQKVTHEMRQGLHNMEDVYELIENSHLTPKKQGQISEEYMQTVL

In the case of `CC(C)C(=O)Cl`, the Potency entry in [1], in experiment [2], in experiment [3], in [4], in experiment [5] and in [6] was “inactive” throughout. For the same compound, the Potency result in [7], in experiment [8], in [9], in experiment [10], in [11] and in [12] was “inactive” in each case. Further, the Potency result in [14] was “inactive”. The call in experiment [13] was inactive.

On to `COc1cccc2c1C(=O)c1c(O)c3c(c(O)c1C2=O)C[C@@](O)(C(=O)CO)CC3OC1CC(N2CCOC(OC)C2)C(O)C(C)O1` (some centres undefined), for which the Potency in [1] was 13300 nM (active); in experiment [2], 119 nM (active); in experiment [15] it was 150 nM (active); in [5] it was 237 nM (active); in experiment [6], 168 nM (active); in experiment [8], 6.7 nM (active). The Potency in experiment [17] is 168 nM (active); in [9], 13300 nM (active). The Potency entry in experiment [4], in experiment [7], in experiment [16], in [10], in [11] and in [12] was “inactive” each time. For the same compound, the Potency result in [18] was “inactive”. Also, in experiment [13], the call was inactive.

For the compound `CN(C)C(=S)[S-].CN(C)C(=S)[S-].[Cu+2]`, the Potency in experiment [1] is 1670 nM (active); in experiment [19] it was 5920 nM (active); in experiment [5], 2640 nM (active); in [6] it was 3330 nM (active); in [8], 1490 nM (active); in [9], 3330 nM (active). Moreover, the Potency in experiment [10] is 5920 nM (active); in [12], 7450 nM (active). Also, in experiment [3], the activity change, negative = inhibition was -15% [at 19 µM]. For the same compound, the activity change in experiment [7] was -10.5% [at 18.9 µM, active compounds read high].

`CCS(=O)(=O)c1cccnc1S(=O)(=O)NC(=O)Nc1nc(OC)cc(OC)n1`: the Potency result in [1], in [19], in experiment [3], in [4], in experiment [5] and in experiment [6] was “inactive” throughout. In addition, the Potency result in experiment [7], in experiment [9], in experiment [10], in experiment [12] and in experiment [14] was “inactive” throughout. Further, the compound was classed as inactive in experiment [13].

For the compound `Cl/C=C\CCl`, the Potency result in experiment [1], in experiment [19], in experiment [3], in experiment [4], in experiment [5] and in [6] was “inactive” each time. Moreover, the Potency result in experiment [7], in experiment [8], in experiment [9], in [10] and in experiment [12] was “inactive” each time. The outcome in [13] was inactive.

`CC(Cc1ccc(C(C)(C)C)cc1)CN1C[C@@H](C)O[C@@H](C)C1` (some centres undefined): the Potency entry in experiment [1], in experiment [19], in experiment [3], in experiment [4], in experiment [5] and in experiment [6] was “inactive” throughout. Moreover, the Potency result in experiment [7], in experiment [16], in experiment [17], in experiment [9], in experiment [10] and in [12] was “inactive” in each case. In experiment [13], the compound was called inactive.

`N#CCCSCCC#N`: the Potency entry in experiment [1], in [2], in experiment [15], in experiment [3], in experiment [4] and in experiment [5] was “inactive” in each case. For the same compound, the Potency entry in experiment [6], in [7], in [8], in experiment [17], in [9] and in experiment [10] was “inactive” throughout. The Potency result in experiment [11], in experiment [12] and in experiment [18] was “inactive” throughout. Also, the compound was called inactive in [13].

With `O=C(O)COc1nc(Cl)c(Cl)cc1Cl`, the Potency result in [1], in experiment [15], in experiment [3], in experiment [5], in [6] and in [7] was “inactive” throughout. The Potency entry in experiment [8], in experiment [9], in [12] and in experiment [18] was “inactive” each time. Also, the compound was called inactive in experiment [13].

Consider `O=[N+]([O-])c1c2ccccc2cc2ccccc12`, for which the Potency entry in experiment [1], in experiment [15] and in experiment [7] was “inactive” throughout. Further, the Potency in [8] was 67800 nM (active). Further, the call in experiment [13] was inactive.

The record behind these values is PubChem BioAssay (Tox21).
